Measured values reported in the supplement of paper PMC6607015.
Counter-ions that a name gives are not always drawn.

How the values were obtained:
Details in all cases: compound concentration in added solution (µM; 5 µl added to 20 µl cells): 10; 18 h
A431 [1] = experiment: LBPA endosome anti-LBPA integrated intensity (sum per cell), Z-score; higher = more LBPA staining
Procedure, shortened: (§1)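 The data are Z-scores, normalised in AcuityXpress, of integrated LBPA or filipin intensity in each cell, either whole-cell or restricted to LBPA endosomes. HeLa MZ or A431 cells, 3,500 per well in 20 µl, were seeded onto 5 µl of 10 µM compound solution in duplicate 384-well plates and incubated 18 h. Fixed cells were stained and imaged, with intensities extracted by MetaXpress segmentation.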

HeLa MZ [2] = experiment: as above
Procedure, shortened: as §1

A431 [3] = experiment: whole-cell filipin (free cholesterol) integrated intensity, Z-score; higher = more cholesterol staining
Procedure, shortened: as §1

HeLa MZ [4] = experiment: as above
Procedure, shortened: as §1

A431 [5] = experiment: filipin (cholesterol) integrated intensity within LBPA endosomes, Z-score; higher = more cholesterol in LBPA endosomes
Procedure, shortened: as §1

HeLa MZ [6] = experiment: as above
Procedure, shortened: as §1

SMILES | LBPA endosome anti-LBPA integrated intensity (z-score) (A431 [1]) | LBPA endosome anti-LBPA integrated intensity (z-score) (HeLa MZ [2]) | whole-cell filipin (z-score) (A431 [3]) | whole-cell filipin (z-score) (HeLa MZ [4]) | filipin (z-score) (A431 [5]) | filipin (z-score) (HeLa MZ [6])
CC(CCc1ccccc1)NCC(O)c1ccc(O)c(C(N)=O)c1 (stereo not given) [Labetalol hydrochloride] | 0.794 | 1.06 | 1 | -0.0368 | 0.489 | 0.328
Clc1ccc(C(Cn2ccnc2)OCc2ccsc2Cl)c(Cl)c1 (stereo not given) [Tioconazole] | -0.225 | 0.542 | -0.125 | -0.75 | -0.053 | -0.127
CCCCOc1ccc(C(=O)CCN2CCCCC2)cc1 [Dyclonine hydrochloride] | 0.717 | 0.215 | 0.502 | -0.794 | 0.482 | -0.156
NS(=O)(=O)Cc1noc2ccccc12 [Zonisamide] | -0.257 | 0.173 | -0.0819 | 0.0656 | -0.385 | -0.275
CCCOc1cc(N)ccc1C(=O)OCCN(CC)CC [Propoxycaine hydrochloride] | 0.303 | 1.24 | 0.398 | 0.62 | -0.0905 | 0.287
CN/C(=N\CCSCc1nc[nH]c1C)NC#N [Cimetidine] | -0.436 | -0.604 | -0.5 | -0.3 | -0.458 | -0.409
OCCN1CCN(CCCN2c3ccccc3C=Cc3ccccc32)CC1 [Opipramol dihydrochloride] | 0.228 | 1.81 | 0.629 | -0.0646 | 0.712 | 1.15
CS(=O)(=O)c1ccc([C@@H](O)[C@@H](CF)NC(=O)C(Cl)Cl)cc1 [Florfenicol] | -0.565 | -1.2 | -0.505 | -0.36 | -0.528 | -0.651
CC(=O)OCC(=O)NCCCOc1cccc(CN2CCCCC2)c1 [Roxatidine Acetate HCl] | -0.585 | -0.0177 | -0.731 | -0.282 | -0.524 | -0.38
COc1ccc(CCN(C)CCCC(C#N)(c2ccc(OC)c(OC)c2)C(C)C)cc1OC (stereo not given) [Verapamil hydrochloride] | 2.51 | 2.93 | 2.24 | 0.413 | 2.46 | 1.49
CC1=C(CC(=O)O)c2cc(F)ccc2/C1=C\c1ccc([S+](C)[O-])cc1 (stereo not given) [Sulindac] | -0.696 | -1.83 | -0.98 | -1 | -0.655 | -0.701
O=C1CN(/N=C/c2ccc([N+](=O)[O-])o2)C(=O)N1 [Nitrofurantoin] | -0.475 | -1.22 | -0.354 | -0.515 | -0.501 | -0.575
CN1CCCC(CC2c3ccccc3Sc3ccccc32)C1 (stereo not given) [Metixene hydrochloride] | 3.73 | 1.25 | 0.301 | -0.563 | 3.15 | 1.94
CCOC(=O)/C=C(C)/C=C/C=C(C)/C=C/c1c(C)cc(OC)c(C)c1C [Etretinate] | -0.297 | 0.358 | 0.197 | -0.112 | -0.399 | -0.321
CN1[C@@H]2CC[C@H]1C[C@@H](OC(c1ccccc1)c1ccccc1)C2 [Benztropine mesylate] | 2.51 | 2.77 | 3.07 | 3.74 | 2.51 | 2.8
C[C@H](CCC(=O)O)[C@H]1CC[C@H]2[C@@H]3[C@@H](O)C[C@@H]4C[C@H](O)CC[C@]4(C)[C@H]3CC[C@]12C [Urosiol] | -0.47 | -1.19 | -0.529 | -0.329 | -0.433 | -0.53
CCN1CCCC(OC(=O)C(c2ccccc2)c2ccccc2)C1 (stereo not given) [Piperidolate hydrochloride] | 1.4 | 1.47 | 1.77 | 1.11 | 1.7 | 0.861
CC(=O)N[C@@H](CC(C)C)C(=O)O [N-Acetyl-L-leucine] | -0.45 | -0.158 | -0.322 | 0.0999 | -0.425 | -0.357
COc1ccc(CC(C)NCC(O)c2ccc(O)c(NC=O)c2)cc1 (stereo not given) [Formoterol fumarate] | -0.505 | -1.42 | 0.171 | -0.609 | -0.478 | -0.313
CCOC(=O)[N-]c1c[n+](N2CCOCC2)no1 [Molsidomine] | -0.56 | 0.0751 | -0.59 | -0.136 | -0.558 | -0.532
c1ccc(-c2ccc(C(c3ccccc3)n3ccnc3)cc2)cc1 (stereo not given) [Bifonazole] | -0.285 | 0.816 | 0.345 | 0.00932 | -0.374 | -0.192
C#CCN(C)CCCOc1ccc(Cl)cc1Cl [Clorgyline hydrochloride] | -0.292 | 0.155 | -1.09 | -0.252 | -0.435 | -0.359
COc1ccc([C@@H]2CC(=O)c3c(O)cc(O[C@@H]4O[C@H](CO[C@@H]5O[C@@H](C)[C@H](O)[C@@H](O)[C@H]5O)[C@@H](O)[C@H](O)[C@H]4O)cc3O2)cc1O [Hesperidin] | -0.494 | -1.29 | -0.6 | -0.779 | -0.447 | -0.68
CCC[C@@H]1C[C@@H](C(=O)N[C@@H]([C@H]2O[C@H](SC)[C@H](O)[C@@H](O)[C@H]2O)[C@H](C)Cl)N(C)C1 [Clindamycin hydrochloride] | -0.543 | -0.18 | -0.979 | -0.574 | -0.567 | -0.563
CN(C)CCCN1c2ccccc2Sc2ccc(Cl)cc21 [Chlorpromazine hydrochloride] | 3.29 | 1.39 | 0.659 | 0.0307 | 2.35 | 1.67
